Data on 61 molecules can be found in PubChem BioAssay AID651813 (National Center for Advancing Translational Sciences (NCATS), 2012).

The whole screen tested about 2,100 compounds, of which about 1,100 (52%) were called active. About 27% were inconclusive and are not listed. Calls follow the shape of the dose curve; as a rule, active = well fitted inhibition curve with a large enough effect; inconclusive = small, poorly fitted or top-dose-only effect; inactive = no such curve, though single readings can be large or run the other way. So high a share suggests a set chosen from earlier hits. The list shows a part of the results.
Potency is read from the fitted curve at half-maximal effect.

DNA dC->dU-editing enzyme APOBEC-3G (Homo sapiens), sequence (Q9HC16 whole entry, looked up): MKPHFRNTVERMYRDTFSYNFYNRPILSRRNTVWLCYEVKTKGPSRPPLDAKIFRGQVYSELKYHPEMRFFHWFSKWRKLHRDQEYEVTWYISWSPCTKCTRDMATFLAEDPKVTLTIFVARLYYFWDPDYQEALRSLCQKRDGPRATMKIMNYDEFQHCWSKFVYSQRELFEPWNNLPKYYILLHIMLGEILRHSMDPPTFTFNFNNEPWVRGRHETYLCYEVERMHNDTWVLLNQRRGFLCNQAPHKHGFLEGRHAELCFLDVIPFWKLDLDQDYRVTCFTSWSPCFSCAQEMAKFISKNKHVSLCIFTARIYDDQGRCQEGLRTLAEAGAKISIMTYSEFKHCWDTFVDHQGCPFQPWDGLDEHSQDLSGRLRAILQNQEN

The test has as its target DNA dC->dU-editing enzyme APOBEC-3G (Homo sapiens) (UniProt Q9HC16). The experiment in a line: qHTS for inhibitors of Vif-A3G interactions: Cherry picks counterscreen.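 Also: hits raise yellow fluorescence by blocking Vif-driven A3G-eYFP degradation; nearly all actives have a fitted effect of over 70% in size.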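 As to max response: max response given as percent of control signal.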 The note with it: HeLa A3G-eYFP + Vif (tagged APOBEC3G with the HIV-1 protein that degrades it), eYFP fluorescence, 24 h. The essentials:
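HeLa cells stably expressing A3G-eYFP and Vif were treated for 24 h at 37 deg C with compounds at several concentrations; yellow fluorescence (Ex 488 nm, Em 500-530 nm) read by Acumen Explorer, MG132 as positive control.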
As for `COc1ccccc1NC(=O)c1oc2ccccc2c1NC(=O)c1cccc(OC)c1OC`, the Potency was 5.8 µM (active). For `Cc1ccc(-c2nc(C=Nc3ccc(O)cc3)c(O)o2)cc1`, the max response is -18.6% (inactive). Turning to `CC1=CC(C)(C)NC(=S)N1c1ccc2ccccc2c1`, the max response was 5% (inactive). On to `COc1ccc(S(=O)(=O)Nc2cc(Sc3ncn[nH]3)c(O)c3ccccc23)cc1`, for which the max response was -11.5% (inactive). On to `NC(=O)CSc1nc2c(sc3ccccc32)c(=O)n1CCCC(=O)NCC1CCCO1` (stereo unspecified), for which the max response was -5.1% (inactive).

On to `N#Cc1c(C(F)(F)F)cc(-c2cccs2)nc1SCC(=O)Nc1ccc(Cl)cc1`, for which the Potency is 10.3 µM (active). Take `CCN(CC)c1ccc(/C=N/N=C(N)N)c(O)c1`: the Potency is 5.59 µM (active). Take `CC(=O)N1CCc2nc3sc(C(=O)c4ccc(F)cc4)c(N)c3c(C(F)(F)F)c2C1`: the Potency was 18.4 µM (active).

Consider `COc1ccc(-c2csc(NC(=S)NC(=O)/C=C/c3ccco3)n2)cc1Br`, for which the Potency is 3.14 µM (active). On to `CN(C)c1ccc(/C=C/c2ccnc3ccc(-c4ccccc4)cc23)cc1`, for which the Potency was 5.8 µM (active). As for `COCCN1C(=O)/C(=C/c2ccc(N3CCCC3)cc2C)SC1=S`, the Potency is 4.11 µM (active). In the case of `C[n+]1ccc(/C=C/c2c[nH]c3ccc(F)cc23)cc1`, the Potency was 5.8 µM (active). On the same count and under the same terms, for `O=C(NCc1cccnc1)c1cccc(NS(=O)(=O)c2ccc(Br)cc2)c1` the value was 4.44 µM (active). The same measure, in the same setting: for `Cc1cc2c(cc(C(=O)OCC(=O)NCc3cccs3)n2C(C)C)o1` the value was 6.27 µM (active). Same read-out and setting: under `Cc1ccccc1N1C(=O)c2cccc3c(N(C)CCO)ccc(c23)C1=O` stands 4.61 µM (active); under `COc1cc(-c2cnc3c(NC(C)=O)cc(-c4ccccc4CN(C)C)cn23)cc(OC)c1OC`, 14 µM (active). Take `CN(C)c1ccc(/C=C2\Cc3ccccc3C2=O)cc1`: the Potency is 2.59 µM (active). Still for that read-out and setting: for `N#Cc1cc2ccccc2nc1SCc1ccccn1` the value was 23.1 µM (active). As to `CCCN1C(=O)C(Cc2nc3ccccc3c(=O)n2CC)c2cc(Br)ccc21` (stereo unspecified), the max response was 11.6% (inactive).

With `COc1cc(/C=C(/C#N)c2nc3ccccc3[nH]2)ccc1OCC(=O)Nc1ccccc1C(C)C`, the Potency is 13 µM (active). Consider `Cc1ccc(-c2cn3nc(-c4ccccc4)c(-c4ccccc4)nc3n2)cc1`, for which the Potency is 16.4 µM (active). Take `COc1cc(-c2noc(C)c2/C=C/c2ccc(OC(C)=O)cc2)cc(OC)c1OC`: the Potency is 0.627 µM (active). Same read-out and setting: under `COc1cccc(Cn2c(-c3nonc3N)nc3ccccc32)c1` stands 1.25 µM (active); under `COc1ccc(C(=O)Nc2sc3c(c2C#N)CCN(C(C)=O)C3)cc1`, 12.5 µM (active); under `CCOC(=O)N1CCN(C(=O)c2ccccc2-c2ccccc2)CC1`, 5.59 µM (active). Regarding `O=C(NC(=S)Nc1ccccc1N1CCCCC1)c1ccccc1`, the max response is 8.17% (inactive). As to `CCn1c(O)c(/C=N/N=C/c2ccc(OC)cc2)c2cc(C3=NNC(=O)CC3)ccc21`, the Potency was 13 µM (active). Same read-out and setting: under `COc1cc(/C=C2/SC(=S)N(CCC(=O)Nc3ccccc3)C2=O)cc(OC)c1OC` stands 20.6 µM (active).

For the molecule `Cc1nonc1NC(=O)CSc1nc2c(C)cccc2cc1C#N`, the Potency is 20.6 µM (active).

On to `O=C(O)c1cc(-c2ccc(/C=C3/SC(=S)N(Cc4ccccc4)C3=O)o2)ccc1Cl`, for which the Potency was 18.4 µM (active). As for `CCOc1cc(N(CC)CC)ccc1/C=C(/C#N)c1nc2ccccc2[nH]1`, the max response was 57.6% (inactive).

For the molecule `CC1Sc2ccc(C(=O)NCc3ccccn3)cc2NC1=O` (stereo unspecified), the max response is 3.16% (inactive). As to `Cc1cccc(OCCOc2ccccc2C=C(C#N)C#N)c1`, the Potency was 22.3 µM (active).

As for `CCCCCn1c(=O)[nH]c2cc(C(=O)Nc3cc(OC)cc(OC)c3)ccc2c1=O`, the max response was -23.9% (inactive). `O=C(NCCc1ccccc1Cl)c1ccc(Cn2c(=O)c3cccn3c3cccnc32)cc1`: the Potency is 14.6 µM (active). For `C=CCSc1nc2sc3c(c2c(=O)n1CC)CCC3`, the max response is -26.5% (inactive). Still for that read-out and setting: under `C=CCN=c1scc(-c2ccc(F)cc2)n1/N=C/c1ccccn1` stands -11.2% (inactive).

As to `O=C1C=CC(O)(c2cc(=O)c3c(O)cc(O)cc3o2)C=C1`, the Potency was 7.9 µM (active).

Take `COc1cc(/C=C2/SC(=S)N(Cc3ccccc3)C2=O)cc(OC)c1O`: the Potency was 12.5 µM (active). For the molecule `CCOc1ccccc1C1NC(=O)c2ccccc2N1` (stereo unspecified), the Potency was 2.5 µM (active). Still for that read-out and setting: for `CC(/C=N/NC(=O)c1cccc(F)c1)=C\c1ccccc1` the value was 9.94 µM (active). On to `Cc1ccc(S(=O)(=O)N2CCCCC2)cc1NC(=O)Cn1ncc(Cl)c(Cl)c1=O`, for which the Potency was 12.5 µM (active). For `Cn1cccc1/C=C1\SC(=Nc2ccccc2)NC1=O`, the Potency is 2.5 µM (active).

With `CCCCn1c(N)c(N(Cc2ccccc2OC)C(=O)c2ccc([N+](=O)[O-])s2)c(=O)[nH]c1=O`, the max response was -2.93% (inactive). The same measure, in the same setting: for `Cc1ccc2nc(/C(C#N)=C/c3ccc(O)c(O)c3)[nH]c2c1` the value was 43.5% (inactive).

As to `CCOC(=O)c1c(CN(CC)CC)n(-c2ccccc2)c2ccc(O)cc12`, the max response was 2.24% (inactive). As for `CS(=O)(=O)N(CC(=O)N1CCN(Cc2ccccc2)CC1)c1ccccc1F`, the max response was -9.78% (inactive). As for `CCOc1ccc(C(C)=O)cc1COc1cccnc1[N+](=O)[O-]`, the Potency is 12.5 µM (active). Take `COC(=O)c1ccc(Oc2cc(C)nc(SC)n2)cc1`: the Potency was 8.86 µM (active). As to `CCN(CC)c1ccc(/C=C/C2=C3C=CC=CC3NC=C2)cc1` (stereo unspecified), the Potency was 20.6 µM (active). The same measure, in the same setting: for `N#C/C(=C/c1ccc(N2CCCCC2)o1)c1cccc(F)c1` the value was 5.17 µM (active).

Take `CC(=O)Nc1cccc(-c2ccnc3c2CC(C)(C(=O)NCc2cccs2)O3)c1` (stereo unspecified): the Potency is 3.14 µM (active). For `Cc1noc(C)c1COc1cccc(C(=O)OCC(=O)N2CC(=O)Nc3ccccc32)c1`, the Potency is 5.59 µM (active). The same measure, in the same setting: for `Cc1cc(C(F)(F)F)c(C#N)c(SCC(=O)Nc2nc3ccccc3s2)n1` the value was 18.4 µM (active). For `COc1ccc2[nH]c(C(=O)N/N=C/c3ccc(OC)c(O)c3)cc2c1`, the Potency is 4.44 µM (active). Regarding `Cc1cc(C)c[n+](-c2nc3ccccc3nc2[N-]S(=O)(=O)c2ccc(Br)s2)c1`, the Potency is 23.1 µM (active).

`CCCCN(C(=O)c1ccc([N+](=O)[O-])s1)c1c(N)n(CCCC)c(=O)[nH]c1=O`: the max response was -2.12% (inactive).

On to `Cc1ccnc(NC(=S)NC(=O)/C=C/c2ccco2)c1`, for which the Potency is 6.27 µM (active). `CCOC(=S)SCC(=O)N1CCc2cc(OC)ccc2C1C1C(=O)CCCC1=O` (stereo unspecified): the Potency is 14 µM (active). Regarding `O=C1NC(c2cccc(Cl)c2)Nc2ccccc21` (stereo unspecified), the Potency was 12.5 µM (active).

Turning to `Cc1cc(C)cc(NC2=NC3(CCCCC3)N=C(N)N2)c1`, the Potency was 19.8 µM (active).
